PubChem BioAssay (EPA / NIEHS)
Inconclusive results are not listed. Calls of active or inactive are those of the source. Rule for the calls: active = hit-call score of the fitted dose curve at least 0.9, where 1 is the maximum; inconclusive = response in the unintended direction; inactive = score below 0.9.

The molecules below were run against human Phosphatase and Tensin Homolog (PTEN), PTEN (gene 5728) (UniProt P60484) (assay: NVS_ENZ_hPTEN: NovaScreen (NVS) Enzymatic Assay for human Phosphatase and Tensin Homolog (PTEN) (AID 2283203)).
Outline: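 Loss of fluorescent product signal after mobility-shift separation reports PTEN activity, recombinant human enzyme, 1 h after compound addition. Single 25 uM duplicate screen, then concentration-response on actives; DMSO baseline.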

Sequence of human Phosphatase and Tensin Homolog (PTEN), PTEN (gene 5728) (P60484 whole entry, looked up): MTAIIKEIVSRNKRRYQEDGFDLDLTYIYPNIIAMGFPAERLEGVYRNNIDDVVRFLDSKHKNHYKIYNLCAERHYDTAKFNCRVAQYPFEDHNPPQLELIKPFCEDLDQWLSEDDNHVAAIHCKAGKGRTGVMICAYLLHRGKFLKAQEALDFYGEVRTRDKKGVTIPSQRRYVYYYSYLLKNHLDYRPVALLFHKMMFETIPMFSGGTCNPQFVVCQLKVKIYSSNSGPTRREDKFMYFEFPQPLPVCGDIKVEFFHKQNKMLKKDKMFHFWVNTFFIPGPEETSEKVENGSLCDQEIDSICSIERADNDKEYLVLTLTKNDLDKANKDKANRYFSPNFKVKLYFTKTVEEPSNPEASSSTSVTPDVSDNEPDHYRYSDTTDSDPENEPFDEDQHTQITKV

**Q.** With `Cc1ccccc1S(N)(=O)=O` as the molecule, how does the outcome read?
**A.** Its outcome is “inactive”.

**Q.** Which AC50 does the source give for `CCCCCC1=CCCC1=O` here?
**A.** Its AC50 is 16.3 µM (active).

**Q.** How did the AC50 turn out when `CC(C)c1ccccc1N` was run?
**A.** Its AC50 is 12.4 µM (active).

**Q.** With `Cc1cccc2c1ccc1ccccc12` as the molecule, how does the AC50 read?
**A.** The AC50 was 13.8 µM (active).

**Q.** `COc1cccc(OC)c1O` was tested. Which outcome did it give?
**A.** Its outcome is “inactive”.

**Q.** How did the outcome turn out when `CCOC(C=C(C)CCC=C(C)C)OCC` was run?
**A.** The outcome was “inactive”.

**Q.** For `CCC(=O)OCC=Cc1ccccc1`, which outcome is on record?
**A.** Its outcome is “inactive”.

**Q.** How did the outcome turn out when `CC/C=C\C#N` was run?
**A.** Its outcome is “inactive”.

**Q.** How did the outcome turn out when `CCCC(C)C=O` (centres undefined) was run?
**A.** Its outcome is “inactive”.

**Q.** How did the AC50 turn out when `CCCCOCC` was run?
**A.** The AC50 was 37 µM (active).

**Q.** `S=c1[nH][nH]c(=S)s1` was tested. Which AC50 did it give?
**A.** The AC50 was 2.47 µM (active).

**Q.** With `Cc1cncc(C)c1` as the molecule, how does the outcome read?
**A.** The outcome was “inactive”.

**Q.** Which AC50 does the source give for `CCCCC/C=C/C=C/C=O` here?
**A.** The AC50 was 25 µM (active).

**Q.** Which AC50 does the source give for `CC(c1cc(C(C)(C)C)cc(C(C)(C)C)c1O)c1cc(C(C)(C)C)cc(C(C)(C)C)c1O` here?
**A.** Its AC50 is 5.29 µM (active).

**Q.** How did the outcome turn out when `Fc1ccc(Br)cc1` was run?
**A.** The outcome was “inactive”.

**Q.** Which outcome does the source give for `CCC(C)C(=O)OC` (centres undefined) here?
**A.** The outcome was “inactive”.

**Q.** For `CC(=O)OCC=C(C)CCC=C(C)CCC=C(C)C`, which outcome is on record?
**A.** Its outcome is “inactive”.

**Q.** Which AC50 does the source give for `OCCC(O)CO` (centres undefined) here?
**A.** Its AC50 is 14.7 µM (active).

**Q.** How did the AC50 turn out when `CN(C)C(=S)SC(=S)N(C)C` was run?
**A.** Its AC50 is 18.9 µM (active).

**Q.** Which outcome does the source give for `CCCCCCCCCCc1ccccc1` here?
**A.** Its outcome is “inactive”.

**Q.** `N#[N+]c1ccc2c(S(=O)(=O)[O-])cccc2c1O` was tested. Which outcome did it give?
**A.** The outcome was “inactive”.

**Q.** Which outcome does the source give for `CCNc1nc(NC(C)(C)C)nc(OC)n1` here?
**A.** Its outcome is “inactive”.

**Q.** For `C=C(C)CCCC`, which outcome is on record?
**A.** Its outcome is “inactive”.

**Q.** Which outcome does the source give for `CCCCCCCCCCCCCCCC` here?
**A.** Its outcome is “inactive”.

**Q.** With `CCOC(=O)[C@H](C)O` as the molecule, how does the outcome read?
**A.** The outcome was “inactive”.

**Q.** For `Cc1nc(C)nc(N2C[C@@H](C)N(c3ccnc([C@@H](C)O)n3)[C@@H](C)C2)n1`, which outcome is on record?
**A.** The outcome was “inactive”.

**Q.** Which AC50 does the source give for `CCN(CC)CC` here?
**A.** The AC50 was 3.58 µM (active).

**Q.** How did the AC50 turn out when `Oc1ccc2c(c1)CCC2` was run?
**A.** Its AC50 is 1.62 µM (active).

**Q.** For `O=C(O)C[C@H](O)C[C@H](O)/C=C/c1c(C2CC2)nc2ccccc2c1-c1ccc(F)cc1`, which AC50 is on record?
**A.** Its AC50 is 0.161 µM (active).
